Experimental data reported in PubChem BioAssay.
A number with no mark means an inactive call. Calls of active or inactive are those of the source. Unless noted, no stated cut-off is given here; in the data, active means inhibition above about 28%; inactive means the rest.

Key:
[1] = StAR promoter reporter inhibitors, counter-screen for LRH-1 inverse agonist project, cell-based, luminescence, high throughput (AID 651611); conditions: StAR promoter luciferase reporter counterscreen, at 3.6 µM, stronger effect = higher value
[2] = target: Nuclear receptor subfamily 5 group A member 2 (Homo sapiens) (UniProt O00482); assay: NR5A2 activity suppression in reporter cells – cell-based, luminescence, confirmation (AID 651613; in the data active means inhibition above about 42%;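 further: HEK293T cells co-transfected with LRH-1 and StAR promoter luciferase reporter; 0% = vehicle wells and 100% = parental cells lacking receptor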); conditions: cell-based LRH-1 luciferase reporter, inverse agonism; at 3.6 µM; stronger effect = higher value
[3] = target: Steroidogenic factor 1 (Homo sapiens) (UniProt Q13285); assay: inverse agonism at SF1 nuclear receptor – cell-based, luminescence, high throughput, counter-screen for LRH-1 inverse agonist project (AID 651614; in the data active means inhibition above about 44%;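 further: cells cotransfected with StAR promoter reporter and SF1 expression vector; 0% = vehicle on cells with receptor and 100% = vehicle on cells lacking receptor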); conditions: cell-based SF1 luciferase reporter, at 3.6 µM, stronger effect = higher value
[4] = compounds suppressing VP16-driven luciferase signal – cell-based, luminescence, high throughput, counter-screen for LRH-1 inverse agonist project (AID 651615; in the data active means inhibition above about 33%); conditions: Gal4-VP16 luciferase reporter cells, at 3.6 µM, stronger effect = higher value

Nuclear receptor subfamily 5 group A member 2 (Homo sapiens), sequence (O00482 whole entry, looked up): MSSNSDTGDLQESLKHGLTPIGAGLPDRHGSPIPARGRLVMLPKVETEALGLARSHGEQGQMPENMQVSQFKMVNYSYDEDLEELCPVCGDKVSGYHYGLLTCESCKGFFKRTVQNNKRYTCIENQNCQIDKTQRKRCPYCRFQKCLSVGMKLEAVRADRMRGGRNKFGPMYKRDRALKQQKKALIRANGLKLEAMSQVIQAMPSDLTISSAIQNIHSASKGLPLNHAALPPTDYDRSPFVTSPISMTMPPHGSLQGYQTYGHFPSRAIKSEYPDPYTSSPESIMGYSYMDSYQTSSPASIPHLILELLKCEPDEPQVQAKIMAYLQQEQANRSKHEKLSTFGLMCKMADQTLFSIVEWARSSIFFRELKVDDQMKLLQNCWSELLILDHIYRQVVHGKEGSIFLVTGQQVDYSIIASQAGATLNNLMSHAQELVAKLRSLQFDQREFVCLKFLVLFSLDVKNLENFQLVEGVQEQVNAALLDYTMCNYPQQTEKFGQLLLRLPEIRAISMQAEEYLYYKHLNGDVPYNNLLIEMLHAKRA
Steroidogenic factor 1 (Homo sapiens), sequence (Q13285 whole entry, looked up, the tested form may be a part): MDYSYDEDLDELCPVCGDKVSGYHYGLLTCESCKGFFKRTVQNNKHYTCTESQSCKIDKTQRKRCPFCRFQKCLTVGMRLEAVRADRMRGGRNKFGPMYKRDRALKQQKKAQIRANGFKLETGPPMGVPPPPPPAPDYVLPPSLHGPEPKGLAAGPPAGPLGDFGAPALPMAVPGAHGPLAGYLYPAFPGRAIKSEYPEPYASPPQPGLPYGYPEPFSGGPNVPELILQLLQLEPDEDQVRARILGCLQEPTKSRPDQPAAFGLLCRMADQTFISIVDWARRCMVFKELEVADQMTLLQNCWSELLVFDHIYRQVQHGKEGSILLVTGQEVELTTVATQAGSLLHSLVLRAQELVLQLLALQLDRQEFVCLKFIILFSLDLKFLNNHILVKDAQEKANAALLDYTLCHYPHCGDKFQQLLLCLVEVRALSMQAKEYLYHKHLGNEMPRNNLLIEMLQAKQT

Row | Compound | inhibition [1] | inhibition [2] | inhibition [3] | inhibition [4]
1 | COc1ccc(CCNC(=O)CSC2=Nc3ccccc3C3=NC(C(C)C)C(=O)N23)cc1OC (stereo unspecified) | 21.5% | 62.3% (active) | 53.1% (active) | 0.61%
2 | CCn1c(=O)oc2cc(NC(=O)CCl)ccc21 | 44.4% (active) | 64.4% (active) | 65.9% (active) | -54.9%
3 | CC(NC(=O)CCl)c1ccccc1Br (stereo unspecified) | 23.9% | 60.2% (active) | 57.4% (active) | -27.4%
4 | CCn1cc(Br)c(C(=O)Nc2ccccc2C(=O)OC)n1 | 7.57% | 47.4% (active) | 46.6% (active) | -5.16%
5 | O=C(CN1C(=O)CCC1=O)Nc1ccc(Br)cc1 | 15.1% | 60.2% (active) | 52.2% (active) | -3.7%
6 | Cc1ccc(-c2nn3c(C)nnc3s2)cc1NC(=O)c1ccco1 | 7.12% | 63.2% (active) | 60.7% (active) | -12.3%
7 | Cc1c(Cl)cccc1NC(=O)CSc1sc2c(O)cc(=O)[nH]c2c1C#N | -3.35% | 25.5% | 29.2% | 6.14%
8 | Cc1ccccc1Nc1nc(Cl)c(C=O)s1 | 2.17% | 50.5% (active) | 41.7% | -5.11%
9 | CCc1nc(SCC(=O)c2ccccc2)c2ccccc2n1 | 7.58% | 45.8% (active) | 55.3% (active) | -18.1%
10 | C/C(=N/N1CCN(Cc2cccc3ccccc23)CC1)c1cccnc1 | -12% | -17.6% | -2.52% | -2.08%
11 | O=C(CCl)Nc1ccccc1C(=O)c1ccccc1 | 1.14% | 48.4% (active) | 50% (active) | -2.6%
12 | Cc1ccc(CN2CCC[C@]3(N[C@H](c4ccc(C(F)(F)F)cc4)[C@@H]4C(=O)N(Cc5ccccc5)C(=O)[C@@H]43)C2=O)cc1 | -2.71% | 24.8% | 28.4% | 22%
13 | CCOc1ccc(NC(=O)CSc2nncc(=O)n2N)cc1 | 12.1% | 64.5% (active) | 43.6% (active) | -9.32%
14 | CCC(C)n1c(SCC(=O)NCCc2ccc(S(N)(=O)=O)cc2)nc2ccsc2c1=O (stereo unspecified) | 10.6% | 48.7% (active) | 52.6% (active) | -3.41%
